In the supplement of paper PMC11732987, “Enantioselective OTUD7B fragment discovery through chemoproteomics screening and high-throughput optimisation” (Communications Chemistry, 2025):

What was measured:
Experiment in all cases: log2 ratio of Biotin-Ahx-Ub-VS probe labelling (fragment/DMSO); higher = less target engagement (more negative = stronger competition), active = hit call of the paper (q ≤ 0.05, log2 ratio ≤ -1)
Conditions in all cases: compound concentration: 200 uM; treatment time: 3 h
USP42 = target: T1, USP42 (UniProt Q9H9J4)
T1 sequence (whole entry): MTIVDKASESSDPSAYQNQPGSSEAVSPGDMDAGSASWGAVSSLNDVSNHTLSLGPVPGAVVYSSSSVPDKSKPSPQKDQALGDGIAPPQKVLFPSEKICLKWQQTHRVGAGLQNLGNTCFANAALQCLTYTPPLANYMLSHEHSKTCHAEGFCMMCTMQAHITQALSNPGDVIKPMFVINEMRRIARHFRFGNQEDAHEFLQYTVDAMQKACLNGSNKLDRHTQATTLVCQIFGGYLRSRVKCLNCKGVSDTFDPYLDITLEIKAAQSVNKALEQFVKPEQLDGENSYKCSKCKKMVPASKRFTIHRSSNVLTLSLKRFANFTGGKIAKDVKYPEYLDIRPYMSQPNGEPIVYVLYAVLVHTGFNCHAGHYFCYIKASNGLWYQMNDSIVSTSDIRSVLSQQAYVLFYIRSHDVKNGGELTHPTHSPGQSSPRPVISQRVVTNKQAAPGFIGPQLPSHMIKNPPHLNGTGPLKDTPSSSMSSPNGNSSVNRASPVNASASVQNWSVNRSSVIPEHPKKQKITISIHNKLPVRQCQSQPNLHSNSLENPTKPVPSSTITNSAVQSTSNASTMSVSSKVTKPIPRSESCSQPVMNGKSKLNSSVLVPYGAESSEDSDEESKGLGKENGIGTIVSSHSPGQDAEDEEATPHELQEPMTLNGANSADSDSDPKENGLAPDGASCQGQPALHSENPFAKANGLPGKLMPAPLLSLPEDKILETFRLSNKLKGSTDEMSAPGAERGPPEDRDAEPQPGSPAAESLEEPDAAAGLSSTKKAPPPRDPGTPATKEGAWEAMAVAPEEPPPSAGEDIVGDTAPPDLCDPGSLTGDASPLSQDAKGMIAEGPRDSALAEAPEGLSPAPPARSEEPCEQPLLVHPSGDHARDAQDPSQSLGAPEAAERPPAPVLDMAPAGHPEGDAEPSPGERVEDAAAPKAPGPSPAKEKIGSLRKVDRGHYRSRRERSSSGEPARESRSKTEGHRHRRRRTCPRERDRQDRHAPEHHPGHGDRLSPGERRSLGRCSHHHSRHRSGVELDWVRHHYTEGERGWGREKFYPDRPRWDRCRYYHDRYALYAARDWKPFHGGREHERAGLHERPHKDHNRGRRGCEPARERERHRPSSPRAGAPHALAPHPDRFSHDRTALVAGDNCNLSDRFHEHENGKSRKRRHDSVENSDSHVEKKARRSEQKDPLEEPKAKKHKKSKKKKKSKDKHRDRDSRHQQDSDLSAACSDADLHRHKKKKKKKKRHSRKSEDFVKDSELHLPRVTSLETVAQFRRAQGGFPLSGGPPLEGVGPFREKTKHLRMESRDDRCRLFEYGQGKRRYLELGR
How it was run: (§1)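 HEK293T lysate (495 µg per sample, in Tris/CHAPS/IGEPAL buffer with protease inhibitors) was treated in triplicate with fragment at 200 µM or with DMSO for 3 h. It was then treated with Biotin-Ahx-Ub-VS (0.5 µM final) for 1 h. Labelled DUBs were NeutrAvidin-enriched, digested with LysC and trypsin, and run by diaPASEF LC-MS/MS. Spectronaut label-free quantities were global-median-normalised. Values are average log2 ratios fragment/DMSO by unpaired t-test, using proteins with ≥2 unique peptides.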

USP46 = USP46 (UniProt P62068)
How it was run: as §1

USP47 = target: T2, USP47 (UniProt Q96K76)
T2 sequence (whole entry): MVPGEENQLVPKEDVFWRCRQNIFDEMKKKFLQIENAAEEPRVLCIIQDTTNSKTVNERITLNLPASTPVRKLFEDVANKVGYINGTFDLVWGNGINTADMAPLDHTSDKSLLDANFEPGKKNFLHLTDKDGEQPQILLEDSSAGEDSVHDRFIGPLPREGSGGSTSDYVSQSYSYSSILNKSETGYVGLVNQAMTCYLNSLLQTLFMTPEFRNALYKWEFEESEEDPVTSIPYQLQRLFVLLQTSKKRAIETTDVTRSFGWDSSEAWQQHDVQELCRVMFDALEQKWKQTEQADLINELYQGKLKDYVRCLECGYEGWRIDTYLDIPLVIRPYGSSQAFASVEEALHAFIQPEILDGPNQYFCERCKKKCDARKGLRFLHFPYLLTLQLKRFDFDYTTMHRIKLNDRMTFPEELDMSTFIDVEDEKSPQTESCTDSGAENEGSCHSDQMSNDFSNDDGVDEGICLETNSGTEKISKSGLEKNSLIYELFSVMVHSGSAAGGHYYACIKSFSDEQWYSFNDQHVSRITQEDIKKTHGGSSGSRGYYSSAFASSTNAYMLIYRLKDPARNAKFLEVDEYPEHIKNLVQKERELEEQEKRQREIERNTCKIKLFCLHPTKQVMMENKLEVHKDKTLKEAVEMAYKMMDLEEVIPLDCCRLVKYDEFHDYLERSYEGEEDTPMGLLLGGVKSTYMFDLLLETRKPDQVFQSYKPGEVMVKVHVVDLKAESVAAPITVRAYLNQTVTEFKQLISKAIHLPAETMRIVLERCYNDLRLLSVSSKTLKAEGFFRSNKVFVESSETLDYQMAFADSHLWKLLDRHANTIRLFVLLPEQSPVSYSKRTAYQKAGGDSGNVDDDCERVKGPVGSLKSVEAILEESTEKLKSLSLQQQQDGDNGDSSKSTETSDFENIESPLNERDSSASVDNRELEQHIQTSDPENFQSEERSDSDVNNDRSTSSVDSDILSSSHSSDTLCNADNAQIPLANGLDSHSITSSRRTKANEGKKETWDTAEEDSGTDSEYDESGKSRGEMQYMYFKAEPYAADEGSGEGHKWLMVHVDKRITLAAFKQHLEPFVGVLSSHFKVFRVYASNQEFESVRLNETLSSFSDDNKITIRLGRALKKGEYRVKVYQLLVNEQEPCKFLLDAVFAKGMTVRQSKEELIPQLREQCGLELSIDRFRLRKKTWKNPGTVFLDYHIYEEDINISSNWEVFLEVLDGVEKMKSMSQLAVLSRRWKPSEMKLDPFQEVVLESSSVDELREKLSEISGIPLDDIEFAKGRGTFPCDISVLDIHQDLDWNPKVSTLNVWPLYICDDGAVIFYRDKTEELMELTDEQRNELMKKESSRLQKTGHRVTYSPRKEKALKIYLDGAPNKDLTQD
How it was run: as §1

USP48 = target: T3, USP48 (UniProt Q86UV5)
T3 sequence (whole entry): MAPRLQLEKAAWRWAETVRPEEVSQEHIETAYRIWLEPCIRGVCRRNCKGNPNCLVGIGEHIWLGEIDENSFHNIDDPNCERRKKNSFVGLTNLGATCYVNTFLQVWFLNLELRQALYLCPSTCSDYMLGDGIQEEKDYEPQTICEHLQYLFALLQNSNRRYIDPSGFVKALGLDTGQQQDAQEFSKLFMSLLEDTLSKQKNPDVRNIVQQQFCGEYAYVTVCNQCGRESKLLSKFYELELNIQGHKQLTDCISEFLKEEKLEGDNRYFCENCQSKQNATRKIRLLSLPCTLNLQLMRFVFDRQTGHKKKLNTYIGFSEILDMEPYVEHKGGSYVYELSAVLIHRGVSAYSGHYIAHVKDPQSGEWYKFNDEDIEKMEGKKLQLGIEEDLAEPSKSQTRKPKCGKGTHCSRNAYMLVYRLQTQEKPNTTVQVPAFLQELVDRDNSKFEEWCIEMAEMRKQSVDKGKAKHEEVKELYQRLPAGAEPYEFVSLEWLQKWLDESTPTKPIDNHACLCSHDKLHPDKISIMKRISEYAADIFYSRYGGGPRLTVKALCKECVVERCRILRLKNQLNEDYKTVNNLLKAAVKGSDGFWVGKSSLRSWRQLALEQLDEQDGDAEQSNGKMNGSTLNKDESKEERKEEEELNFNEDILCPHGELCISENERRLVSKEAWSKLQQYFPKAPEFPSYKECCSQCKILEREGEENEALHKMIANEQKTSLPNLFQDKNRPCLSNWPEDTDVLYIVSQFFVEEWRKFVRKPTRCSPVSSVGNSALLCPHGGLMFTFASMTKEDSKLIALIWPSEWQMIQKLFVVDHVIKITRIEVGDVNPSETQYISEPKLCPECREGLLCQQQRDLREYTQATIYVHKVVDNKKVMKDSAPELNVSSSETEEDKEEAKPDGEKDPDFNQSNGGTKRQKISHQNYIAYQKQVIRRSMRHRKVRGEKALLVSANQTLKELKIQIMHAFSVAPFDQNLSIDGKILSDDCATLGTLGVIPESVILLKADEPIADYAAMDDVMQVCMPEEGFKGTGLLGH
How it was run: as §1

USP5 = target: T4, USP5 (UniProt P45974)
T4 sequence (whole entry): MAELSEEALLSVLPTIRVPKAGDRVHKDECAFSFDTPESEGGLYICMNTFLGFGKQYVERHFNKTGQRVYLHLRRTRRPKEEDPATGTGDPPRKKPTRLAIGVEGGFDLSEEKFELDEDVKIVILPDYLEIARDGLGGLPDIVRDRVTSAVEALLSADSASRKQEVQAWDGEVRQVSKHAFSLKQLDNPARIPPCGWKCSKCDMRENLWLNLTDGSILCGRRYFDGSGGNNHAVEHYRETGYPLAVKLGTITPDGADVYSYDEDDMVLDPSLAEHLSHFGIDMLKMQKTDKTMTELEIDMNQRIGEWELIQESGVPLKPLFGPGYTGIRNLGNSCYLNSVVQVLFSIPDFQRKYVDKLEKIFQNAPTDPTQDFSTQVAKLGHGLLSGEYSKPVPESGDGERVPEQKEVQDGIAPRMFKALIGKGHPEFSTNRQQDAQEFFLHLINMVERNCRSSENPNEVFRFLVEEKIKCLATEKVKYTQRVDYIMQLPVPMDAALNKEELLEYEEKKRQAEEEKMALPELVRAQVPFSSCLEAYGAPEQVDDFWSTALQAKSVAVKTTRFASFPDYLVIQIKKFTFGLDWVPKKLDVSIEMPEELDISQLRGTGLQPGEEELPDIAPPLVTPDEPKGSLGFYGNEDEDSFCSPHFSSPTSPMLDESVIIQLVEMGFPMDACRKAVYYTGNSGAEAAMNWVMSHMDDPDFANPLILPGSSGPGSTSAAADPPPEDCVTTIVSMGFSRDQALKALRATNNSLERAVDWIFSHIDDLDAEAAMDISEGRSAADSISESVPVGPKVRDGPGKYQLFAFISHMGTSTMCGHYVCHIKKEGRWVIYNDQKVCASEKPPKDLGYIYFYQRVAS
How it was run: as §1

USP54 = USP54 (UniProt Q70EL1)
How it was run: as §1

USP7 = USP7 (UniProt Q93009)
How it was run: as §1

USP8 = target: T5, USP8 (UniProt P40818)
T5 sequence (whole entry): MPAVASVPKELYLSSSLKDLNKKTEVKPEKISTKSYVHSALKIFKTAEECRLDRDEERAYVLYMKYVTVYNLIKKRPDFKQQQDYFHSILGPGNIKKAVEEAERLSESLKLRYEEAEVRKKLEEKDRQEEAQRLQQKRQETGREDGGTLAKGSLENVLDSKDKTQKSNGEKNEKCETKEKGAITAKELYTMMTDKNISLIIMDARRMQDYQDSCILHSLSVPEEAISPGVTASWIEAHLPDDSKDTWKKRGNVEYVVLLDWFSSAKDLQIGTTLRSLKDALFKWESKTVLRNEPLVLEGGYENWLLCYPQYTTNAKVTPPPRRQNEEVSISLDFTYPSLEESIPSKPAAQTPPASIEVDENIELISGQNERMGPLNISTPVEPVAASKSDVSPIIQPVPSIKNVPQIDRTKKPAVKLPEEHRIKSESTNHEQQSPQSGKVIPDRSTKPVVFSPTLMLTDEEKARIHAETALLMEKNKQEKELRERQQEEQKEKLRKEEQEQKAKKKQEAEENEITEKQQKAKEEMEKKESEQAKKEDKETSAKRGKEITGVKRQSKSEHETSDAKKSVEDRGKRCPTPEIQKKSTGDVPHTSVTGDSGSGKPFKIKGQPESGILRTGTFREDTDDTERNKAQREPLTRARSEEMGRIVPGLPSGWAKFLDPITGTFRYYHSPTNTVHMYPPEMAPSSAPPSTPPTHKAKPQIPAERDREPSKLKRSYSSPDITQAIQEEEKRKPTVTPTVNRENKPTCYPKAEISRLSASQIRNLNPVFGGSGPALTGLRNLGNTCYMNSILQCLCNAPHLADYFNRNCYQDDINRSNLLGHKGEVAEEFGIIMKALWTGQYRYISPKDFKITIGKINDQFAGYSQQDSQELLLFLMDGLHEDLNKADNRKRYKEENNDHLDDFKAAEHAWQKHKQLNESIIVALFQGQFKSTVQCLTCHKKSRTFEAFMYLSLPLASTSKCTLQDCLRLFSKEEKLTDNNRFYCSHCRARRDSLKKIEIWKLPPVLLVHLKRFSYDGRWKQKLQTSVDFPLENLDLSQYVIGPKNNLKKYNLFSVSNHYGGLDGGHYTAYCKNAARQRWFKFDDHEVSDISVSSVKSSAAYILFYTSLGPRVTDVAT
How it was run: as §1

Measured: log2 ratio of Biotin-Ahx-Ub-VS probe labelling

Sequence of USP46 (P62068 whole entry): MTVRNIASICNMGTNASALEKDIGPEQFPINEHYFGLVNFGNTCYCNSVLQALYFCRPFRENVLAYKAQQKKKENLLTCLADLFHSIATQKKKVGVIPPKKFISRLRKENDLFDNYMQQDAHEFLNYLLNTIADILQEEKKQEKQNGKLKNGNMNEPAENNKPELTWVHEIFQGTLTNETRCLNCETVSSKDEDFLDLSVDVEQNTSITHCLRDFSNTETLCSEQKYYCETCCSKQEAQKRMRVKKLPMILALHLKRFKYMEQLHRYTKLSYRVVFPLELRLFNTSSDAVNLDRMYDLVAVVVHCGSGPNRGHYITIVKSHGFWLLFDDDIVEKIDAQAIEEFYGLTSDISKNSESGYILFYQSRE
Sequence of USP54 (Q70EL1 whole entry): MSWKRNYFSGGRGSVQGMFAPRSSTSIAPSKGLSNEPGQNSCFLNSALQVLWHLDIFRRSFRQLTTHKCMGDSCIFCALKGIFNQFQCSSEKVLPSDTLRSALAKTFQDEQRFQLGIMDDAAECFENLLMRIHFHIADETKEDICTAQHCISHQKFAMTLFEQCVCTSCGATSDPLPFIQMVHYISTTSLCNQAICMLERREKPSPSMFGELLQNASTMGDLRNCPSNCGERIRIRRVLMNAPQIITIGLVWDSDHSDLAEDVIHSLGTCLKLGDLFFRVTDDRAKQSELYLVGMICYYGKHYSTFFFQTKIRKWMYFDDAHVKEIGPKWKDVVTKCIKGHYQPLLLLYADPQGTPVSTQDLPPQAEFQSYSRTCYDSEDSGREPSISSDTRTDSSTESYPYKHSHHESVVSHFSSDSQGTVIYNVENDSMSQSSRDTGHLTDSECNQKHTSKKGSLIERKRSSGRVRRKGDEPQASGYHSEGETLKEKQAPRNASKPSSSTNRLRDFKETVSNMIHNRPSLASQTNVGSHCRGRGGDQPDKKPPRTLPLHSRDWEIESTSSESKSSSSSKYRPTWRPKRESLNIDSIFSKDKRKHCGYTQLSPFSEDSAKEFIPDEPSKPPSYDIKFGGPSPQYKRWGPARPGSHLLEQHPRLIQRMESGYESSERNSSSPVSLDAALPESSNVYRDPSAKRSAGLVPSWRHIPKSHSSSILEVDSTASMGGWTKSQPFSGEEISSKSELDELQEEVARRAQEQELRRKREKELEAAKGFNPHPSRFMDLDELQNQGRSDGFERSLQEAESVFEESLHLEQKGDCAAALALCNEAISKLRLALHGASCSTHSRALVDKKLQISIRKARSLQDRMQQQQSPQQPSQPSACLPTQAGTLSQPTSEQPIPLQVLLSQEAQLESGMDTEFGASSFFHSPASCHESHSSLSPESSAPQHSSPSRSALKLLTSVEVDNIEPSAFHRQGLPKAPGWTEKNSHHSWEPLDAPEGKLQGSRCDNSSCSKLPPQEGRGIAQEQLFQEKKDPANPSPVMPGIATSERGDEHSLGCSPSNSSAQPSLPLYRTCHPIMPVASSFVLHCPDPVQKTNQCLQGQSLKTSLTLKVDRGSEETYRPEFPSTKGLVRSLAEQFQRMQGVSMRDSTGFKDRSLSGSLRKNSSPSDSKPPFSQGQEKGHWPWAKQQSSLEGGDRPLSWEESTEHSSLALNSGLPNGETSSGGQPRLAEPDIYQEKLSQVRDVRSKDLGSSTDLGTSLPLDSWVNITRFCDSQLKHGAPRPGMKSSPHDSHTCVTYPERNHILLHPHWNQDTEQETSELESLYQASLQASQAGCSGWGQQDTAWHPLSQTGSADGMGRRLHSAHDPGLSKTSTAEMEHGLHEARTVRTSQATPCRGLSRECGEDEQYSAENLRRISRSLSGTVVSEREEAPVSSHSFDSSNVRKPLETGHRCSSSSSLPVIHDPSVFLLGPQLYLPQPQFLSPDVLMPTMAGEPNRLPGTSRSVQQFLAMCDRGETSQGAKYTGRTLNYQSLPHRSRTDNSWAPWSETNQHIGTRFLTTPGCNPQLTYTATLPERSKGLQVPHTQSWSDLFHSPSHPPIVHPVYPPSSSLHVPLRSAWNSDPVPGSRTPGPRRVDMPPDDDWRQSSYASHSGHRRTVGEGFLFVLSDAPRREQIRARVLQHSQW
Sequence of USP7 (Q93009 whole entry, looked up): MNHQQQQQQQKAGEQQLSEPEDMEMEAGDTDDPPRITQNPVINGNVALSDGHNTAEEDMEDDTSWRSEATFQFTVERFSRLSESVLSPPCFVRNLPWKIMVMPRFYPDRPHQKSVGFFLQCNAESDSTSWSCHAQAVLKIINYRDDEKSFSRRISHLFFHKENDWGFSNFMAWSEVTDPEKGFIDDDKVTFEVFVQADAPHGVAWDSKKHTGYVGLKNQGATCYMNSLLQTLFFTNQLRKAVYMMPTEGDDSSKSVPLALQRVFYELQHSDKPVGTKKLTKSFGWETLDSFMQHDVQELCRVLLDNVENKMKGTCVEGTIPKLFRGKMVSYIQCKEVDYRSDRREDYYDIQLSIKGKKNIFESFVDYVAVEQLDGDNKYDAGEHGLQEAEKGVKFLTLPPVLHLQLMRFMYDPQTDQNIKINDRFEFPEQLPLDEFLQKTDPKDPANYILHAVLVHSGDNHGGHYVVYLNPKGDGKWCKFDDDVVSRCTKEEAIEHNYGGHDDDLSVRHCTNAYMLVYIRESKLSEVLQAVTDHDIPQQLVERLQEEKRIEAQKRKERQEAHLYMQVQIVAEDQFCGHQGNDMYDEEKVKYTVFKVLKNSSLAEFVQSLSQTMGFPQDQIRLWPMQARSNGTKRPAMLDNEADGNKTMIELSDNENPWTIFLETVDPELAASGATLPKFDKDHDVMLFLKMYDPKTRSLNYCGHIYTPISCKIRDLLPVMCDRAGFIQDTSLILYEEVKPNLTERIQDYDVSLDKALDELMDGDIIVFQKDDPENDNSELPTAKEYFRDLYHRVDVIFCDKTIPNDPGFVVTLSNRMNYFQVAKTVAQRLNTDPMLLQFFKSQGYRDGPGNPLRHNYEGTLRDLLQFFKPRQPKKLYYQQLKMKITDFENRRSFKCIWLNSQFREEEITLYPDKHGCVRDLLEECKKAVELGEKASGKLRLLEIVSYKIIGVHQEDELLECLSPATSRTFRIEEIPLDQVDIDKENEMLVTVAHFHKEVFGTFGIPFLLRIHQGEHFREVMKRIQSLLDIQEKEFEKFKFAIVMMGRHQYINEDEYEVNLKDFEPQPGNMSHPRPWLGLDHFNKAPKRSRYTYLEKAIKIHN

N#Cc1cnn(-c2ccccc2)c1NC(=O)CCl
inactive: USP42 -0.0771 | USP46 -0.0464 | USP47 -0.263 | USP48 -0.451 | USP5 -0.203 | USP54 0.718 | USP7 -0.45 | USP8 -0.512
